In the supplement of paper PMC8728848:
The entries come from a sample that favours the strongest signals as a whole.

What was measured:
Test in all cases: glycan array binding signal (z-score within array); higher = stronger binding
Details in all cases: glycan notation: IUPAC condensed, linker removed
[1] = biological target: Fuc(a1-2)Gal6S(b1-4)Glc6S
In short: (§1)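 Arrays were curated from the Consortium for Functional Glycomics database, 3228 in total, and kept only where the protein sequence was available. Binding is expressed as a within-array Z-score. This score was averaged across arrays of the same protein sequence at different concentrations or buffers and across linkers, and negative values can be read as non-binding.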

[2] = biological target: Fuc(a1-2)[Gal(a1-3)]Gal(b1-4)GlcNAc
In short: as §1

[3] = biological target: Fuc(a1-2)[GalNAc(a1-3)]Gal(b1-3)GlcNAc
In short: as §1

[4] = biological target: Fuc(a1-2)[GalNAc(a1-4)]Gal(b1-4)GlcNAc
In short: as §1

[5] = biological target: Fuc(a1-3)GlcNAc
In short: as §1

[6] = biological target: Fuc(a1-3)[Gal(b1-4)]GlcNAc(b1-2)Man(a1-6)[Gal(b1-4)GlcNAc(b1-2)Man(a1-3)]Man(b1-4)GlcNAc(b1-4)GlcNAc
In short: as §1

[7] = biological target: Fuc(a1-4)GlcNAc
In short: as §1

[8] = biological target: Gal(a1-3)[Gal(a1-4)]Gal(b1-4)GlcNAc
In short: as §1

[9] = biological target: Gal(a1-4)Gal(b1-4)Glc
In short: as §1

[10] = biological target: Gal(b1-4)GalNAc(a1-3)[Fuc(a1-2)]Gal(b1-4)GlcNAc
In short: as §1

[11] = biological target: Gal(b1-4)Glc
In short: as §1

[12] = biological target: Gal(b1-4)Glc6S
In short: as §1

[13] = biological target: GlcNAc(a1-3)Gal(b1-4)GlcNAc
In short: as §1

[14] = biological target: GlcNAc(a1-6)Gal(b1-4)GlcNAc
In short: as §1

[15] = biological target: Neu5Ac(a2-3)Gal
In short: as §1

[16] = biological target: Neu5Ac(a2-3)Gal(b1-4)[Fuc(a1-3)]GlcNAc(b1-3)Gal(b1-4)GlcNAc
In short: as §1

[17] = biological target: Neu5Ac(a2-3)Gal(b1-4)[Fuc(a1-3)]GlcNAc(b1-6)[Gal(b1-3)]GalNAc
In short: as §1

[18] = biological target: Neu5Ac(a2-3)GalNAc(b1-4)GlcNAc
In short: as §1

[19] = biological target: Neu5Ac(a2-6)Gal(b1-4)Glc
In short: as §1

[20] = biological target: Neu5Ac(a2-6)Gal(b1-4)GlcNAc
In short: as §1

[21] = biological target: Neu5Ac(a2-6)Gal(b1-4)GlcNAc(b1-2)Man(a1-3)[Gal(b1-4)GlcNAc(b1-2)Man(a1-6)]Man(b1-4)GlcNAc(b1-4)GlcNAc
In short: as §1

[22] = biological target: Neu5Ac(a2-6)Gal(b1-4)GlcNAc(b1-2)Man(a1-3)[GlcNAc(b1-2)Man(a1-6)]Man(b1-4)GlcNAc(b1-4)GlcNAc
In short: as §1

[23] = biological target: Neu5Ac(a2-6)Gal(b1-4)GlcNAc(b1-2)Man(a1-3)[Neu5Ac(a2-6)Gal(b1-4)GlcNAc(b1-2)Man(a1-6)]Man(b1-4)GlcNAc(b1-4)GlcNAc
In short: as §1

[24] = biological target: Neu5Ac(a2-6)Gal(b1-4)GlcNAc(b1-2)Man(a1-6)[GlcNAc(b1-2)Man(a1-3)]Man(b1-4)GlcNAc(b1-4)GlcNAc
In short: as §1

[25] = biological target: Neu5Ac(a2-6)Gal(b1-4)GlcNAc6S
In short: as §1

[26] = biological target: Gal3S6S(b1-4)GlcNAc6S
In short: as §1

[27] = biological target: GalNAc(b1-3)Gal(a1-4)Gal(b1-4)GlcNAc
In short: as §1

[28] = biological target: GlcNAc(a1-4)Gal(b1-4)GalNAc
In short: as §1

[29] = biological target: GlcNAc(b1-2)Man(a1-3)[GlcNAc(b1-4)][GlcNAc(b1-2)Man(a1-6)]Man(b1-4)GlcNAc(b1-4)[Fuc(a1-6)]GlcNAc
In short: as §1

[30] = biological target: GlcNAc(b1-3)Gal(b1-4)GlcNAc(b1-3)Gal(b1-4)GlcNAc(b1-2)Man(a1-3)[GlcNAc(b1-3)Gal(b1-4)GlcNAc(b1-3)Gal(b1-4)GlcNAc(b1-2)Man(a1-6)]Man(b1-4)GlcNAc(b1-4)GlcNAc
In short: as §1

[31] = biological target: GlcNAc6S(b1-3)Gal(b1-4)GlcNAc
In short: as §1

[32] = biological target: Man(a1-2)Man(a1-3)Man
In short: as §1

[33] = biological target: Man(a1-2)Man(a1-3)[Man(a1-6)]Man(a1-6)[Man(a1-2)Man(a1-3)]Man(b1-4)GlcNAc(b1-4)GlcNAc
In short: as §1

[34] = biological target: Man(a1-3)[Man(a1-6)]Man(b1-4)GlcNAc(b1-4)GlcNAc
In short: as §1

[35] = biological target: Neu5Ac(a2-3)Gal(b1-3)GalNAc
In short: as §1

[36] = biological target: Neu5Ac(a2-3)Gal(b1-3)GalNAc(b1-4)[Neu5Ac(a2-8)Neu5Ac(a2-3)]Gal(b1-4)Glc
In short: as §1

[37] = biological target: Neu5Ac(a2-3)Gal(b1-3)GlcNAc(b1-3)GalNAc
In short: as §1

[38] = biological target: Neu5Ac(a2-3)Gal(b1-4)GlcNAc(b1-3)Gal(b1-4)GlcNAc(b1-3)Gal(b1-4)GlcNAc
In short: as §1

[39] = biological target: Neu5Ac(a2-3)Gal(b1-4)GlcNAc(b1-3)Gal(b1-4)GlcNAc(b1-3)Gal(b1-4)GlcNAc(b1-2)Man(a1-3)[Neu5Ac(a2-3)Gal(b1-4)GlcNAc(b1-3)Gal(b1-4)GlcNAc(b1-3)Gal(b1-4)GlcNAc(b1-2)Man(a1-6)]GalNAc
In short: as §1

[40] = biological target: Neu5Ac(a2-3)Gal(b1-4)[Fuc(a1-3)]GlcNAc(b1-2)Man
In short: as §1

[41] = biological target: Neu5Ac(a2-3)[GalNAc(b1-4)]Gal(b1-4)Glc
In short: as §1

[42] = biological target: Neu5Ac(a2-6)Gal(b1-4)GlcNAc(b1-2)Man(a1-3)[Man(a1-6)]Man(b1-4)GlcNAc(b1-4)GlcNAc
In short: as §1

[43] = biological target: Neu5Ac(a2-6)Gal(b1-4)GlcNAc(b1-2)[Neu5Ac(a2-6)Gal(b1-4)GlcNAc(b1-4)]Man(a1-3)[GlcNAc(b1-4)][Neu5Ac(a2-6)Gal(b1-4)GlcNAc(b1-4)Man(a1-6)]Man(b1-4)GlcNAc(b1-4)GlcNAc
In short: as §1

[44] = biological target: Neu5Ac(a2-6)Gal(b1-4)GlcNAc(b1-3)Gal(b1-4)GlcNAc(b1-2)Man(a1-3)[Neu5Ac(a2-6)Gal(b1-4)GlcNAc(b1-3)Gal(b1-4)GlcNAc(b1-2)Man(a1-6)]GalNAc
In short: as §1

[45] = biological target: Neu5Ac(a2-6)Gal(b1-4)GlcNAc(b1-3)[Neu5Ac(a2-6)Gal(b1-4)GlcNAc(b1-6)]GalNAc
In short: as §1

[46] = biological target: Neu5Ac(a2-6)Gal(b1-4)GlcNAc(b1-6)[Gal(b1-3)]GalNAc
In short: as §1

[47] = biological target: Neu5Ac(a2-6)GalNAc(b1-4)GlcNAc
In short: as §1

[48] = biological target: Neu5Ac(a2-8)Neu5Ac(a2-3)[Gal(b1-3)GalNAc(b1-4)]Gal(b1-4)Glc
In short: as §1

[49] = biological target: Neu5Ac(a2-8)Neu5Gc(a2-3)Gal(b1-4)GlcNAc
In short: as §1

B1: SLR2P3F12 (Tachypleus tridentatus), TAL2_TACTR (protein)
chain: MEKGTPPTHDSDNWMGRAKKIGNGGWNQFQFLFFDPNGYLYAVSKDKLYKASPPQSDTDNWIARATEIGSGGWSGFKSLFFHPNGYLYAVHGQRLYKALPPVSNQD
glycan array binding signal (z-score) [1]: -0.343
glycan array binding signal (z-score) [2]: -0.417
glycan array binding signal (z-score) [3]: 0.556
glycan array binding signal (z-score) [4]: 2.01
glycan array binding signal (z-score) [5]: -0.301
glycan array binding signal (z-score) [6]: 0.218
glycan array binding signal (z-score) [7]: 1.42
glycan array binding signal (z-score) [8]: 0.143
glycan array binding signal (z-score) [9]: -0.342
glycan array binding signal (z-score) [10]: -0.208
glycan array binding signal (z-score) [11]: 2.75
glycan array binding signal (z-score) [12]: -0.248
glycan array binding signal (z-score) [13]: 5.11
glycan array binding signal (z-score) [14]: 13.2
glycan array binding signal (z-score) [15]: -0.415
glycan array binding signal (z-score) [16]: -0.203
glycan array binding signal (z-score) [17]: 2.75
glycan array binding signal (z-score) [18]: 0.435
glycan array binding signal (z-score) [19]: -0.125
glycan array binding signal (z-score) [20]: -0.317
glycan array binding signal (z-score) [21]: -0.422
glycan array binding signal (z-score) [22]: -0.235
glycan array binding signal (z-score) [23]: 0.131
glycan array binding signal (z-score) [24]: 1.27
glycan array binding signal (z-score) [25]: 0.194

B2: PX14367A-bth-493-35-493 (Bacteroides thetaiotaomicron) (protein)
chain: VSSDQVAVAGNAERLFNGAWYNLFEYGTTYANIGYRALQCQDDMMASDVVSRPKYGFNSSYQFNDVAIPSDGRTSFAWYLIYKTIDNCNTAISIKGDSEELRQAQGQALALRAFCYLHLVQHYQFTYLKDKDAPCVPIYTEPTTSGTKPKGKSTVAQVYQQIFDDLNLAQDYLTNYVRKGDGQKFKPNTDVVNGLMARAYLLTGQWGEAAKAAEAARKGYSLMTTTAEYEGFNNISNKEWIWGSPQTLSQSDASYNFYYLDATYVGAYSSFMADPHLMDTFVKGDIRLPLFQWMREGYLGYKKFHMRSDDTADLVLMRSAEMYLIEAEAKVRDGVALDQAVAPLNTLRTARGVGNYDVTGKTKEQVIDEILMERRRELWGEGFGITDVLRNQKAVERMALSEDMQKTEVDCWQEGGSFAKRNPLGHWFLNFPDGKAFSANSSYYLYAIPEKEINANPNL
glycan array binding signal (z-score) [26]: 0.726
glycan array binding signal (z-score) [27]: 4.2
glycan array binding signal (z-score) [28]: -0.551
glycan array binding signal (z-score) [29]: -0.396
glycan array binding signal (z-score) [30]: 1.06
glycan array binding signal (z-score) [31]: -0.213
glycan array binding signal (z-score) [32]: 0.44
glycan array binding signal (z-score) [33]: -0.608
glycan array binding signal (z-score) [34]: 0.166
glycan array binding signal (z-score) [35]: -0.407
glycan array binding signal (z-score) [36]: -0.448
glycan array binding signal (z-score) [37]: -0.042
glycan array binding signal (z-score) [38]: -0.083
glycan array binding signal (z-score) [39]: 1.29
glycan array binding signal (z-score) [40]: -0.443
glycan array binding signal (z-score) [41]: -0.325
glycan array binding signal (z-score) [42]: 0.504
glycan array binding signal (z-score) [43]: -0.361
glycan array binding signal (z-score) [44]: 6.47
glycan array binding signal (z-score) [45]: -0.601
glycan array binding signal (z-score) [46]: 0.377
glycan array binding signal (z-score) [47]: -0.719
glycan array binding signal (z-score) [48]: -0.3
glycan array binding signal (z-score) [49]: 11.1
